# Unmarked numbers belong to inactive results.
# Key:
# Assay in all cases: log2 ratio of Biotin-Ahx-Ub-VS probe labelling (fragment/DMSO); higher = less target engagement (more negative = stronger competition), active = hit call of the paper (q ≤ 0.05, log2 ratio ≤ -1)
# Details in all cases: compound concentration: 200 uM; treatment time: 3 h
# ALG13 = target: T1, ALG13 (UniProt Q9NP73)
# T1 sequence (whole entry): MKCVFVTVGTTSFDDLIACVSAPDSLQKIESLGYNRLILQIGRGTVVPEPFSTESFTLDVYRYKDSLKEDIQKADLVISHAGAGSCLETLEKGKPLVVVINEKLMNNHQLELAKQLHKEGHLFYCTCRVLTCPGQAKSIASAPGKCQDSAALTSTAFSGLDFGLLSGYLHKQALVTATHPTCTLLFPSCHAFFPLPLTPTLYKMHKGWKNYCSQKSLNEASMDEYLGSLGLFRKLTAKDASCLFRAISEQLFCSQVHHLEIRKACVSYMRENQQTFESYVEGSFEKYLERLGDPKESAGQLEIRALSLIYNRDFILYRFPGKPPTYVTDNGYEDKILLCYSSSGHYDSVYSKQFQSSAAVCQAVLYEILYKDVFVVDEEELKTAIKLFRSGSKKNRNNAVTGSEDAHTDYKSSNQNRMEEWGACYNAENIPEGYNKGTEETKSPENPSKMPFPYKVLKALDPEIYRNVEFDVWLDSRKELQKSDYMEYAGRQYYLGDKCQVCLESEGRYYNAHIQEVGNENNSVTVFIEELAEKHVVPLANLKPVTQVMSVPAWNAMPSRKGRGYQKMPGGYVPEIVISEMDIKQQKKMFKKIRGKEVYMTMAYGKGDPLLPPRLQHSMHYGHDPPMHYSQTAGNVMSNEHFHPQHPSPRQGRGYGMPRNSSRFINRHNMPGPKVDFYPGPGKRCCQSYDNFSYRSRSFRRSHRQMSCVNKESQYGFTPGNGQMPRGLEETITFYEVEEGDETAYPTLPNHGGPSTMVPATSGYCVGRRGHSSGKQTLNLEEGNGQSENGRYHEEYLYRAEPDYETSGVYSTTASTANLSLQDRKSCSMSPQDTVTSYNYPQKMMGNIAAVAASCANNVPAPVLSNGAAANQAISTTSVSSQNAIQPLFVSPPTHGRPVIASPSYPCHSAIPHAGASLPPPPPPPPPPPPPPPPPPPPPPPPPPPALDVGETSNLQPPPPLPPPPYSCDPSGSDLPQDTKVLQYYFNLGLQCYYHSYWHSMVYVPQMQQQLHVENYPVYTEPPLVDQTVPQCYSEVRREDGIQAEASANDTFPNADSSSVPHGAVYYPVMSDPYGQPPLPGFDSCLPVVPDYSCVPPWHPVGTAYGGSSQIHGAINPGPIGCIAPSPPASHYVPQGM
# Procedure, shortened: (§1)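 Fragment (200 µM) or vehicle was incubated for 3 h with triplicate HEK293T lysate samples of 495 µg, which were then treated with Biotin-Ahx-Ub-VS at 0.5 µM final for 1 h. Labelled DUBs were enriched on NeutrAvidin, digested with LysC and trypsin, and analysed by diaPASEF LC-MS/MS. Values are average log2 fragment/vehicle ratios from an unpaired t-test on global-median-normalised Spectronaut label-free quantities, using proteins with ≥2 unique peptides.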
# ATXN3 = ATXN3 (UniProt P54252)
# ATXN3, sequence (P54252 whole entry): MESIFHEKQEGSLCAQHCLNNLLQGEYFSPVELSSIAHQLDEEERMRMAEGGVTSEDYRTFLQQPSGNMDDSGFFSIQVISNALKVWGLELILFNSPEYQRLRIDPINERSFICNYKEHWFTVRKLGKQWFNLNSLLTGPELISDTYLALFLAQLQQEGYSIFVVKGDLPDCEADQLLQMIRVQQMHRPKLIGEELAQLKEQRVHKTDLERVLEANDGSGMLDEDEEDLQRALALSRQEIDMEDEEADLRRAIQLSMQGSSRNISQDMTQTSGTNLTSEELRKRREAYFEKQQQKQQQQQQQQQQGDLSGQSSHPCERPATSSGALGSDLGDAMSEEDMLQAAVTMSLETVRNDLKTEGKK
# Procedure, shortened: as §1
# BAP1 = target: T2, BAP1 (UniProt Q92560)
# T2 sequence (whole entry): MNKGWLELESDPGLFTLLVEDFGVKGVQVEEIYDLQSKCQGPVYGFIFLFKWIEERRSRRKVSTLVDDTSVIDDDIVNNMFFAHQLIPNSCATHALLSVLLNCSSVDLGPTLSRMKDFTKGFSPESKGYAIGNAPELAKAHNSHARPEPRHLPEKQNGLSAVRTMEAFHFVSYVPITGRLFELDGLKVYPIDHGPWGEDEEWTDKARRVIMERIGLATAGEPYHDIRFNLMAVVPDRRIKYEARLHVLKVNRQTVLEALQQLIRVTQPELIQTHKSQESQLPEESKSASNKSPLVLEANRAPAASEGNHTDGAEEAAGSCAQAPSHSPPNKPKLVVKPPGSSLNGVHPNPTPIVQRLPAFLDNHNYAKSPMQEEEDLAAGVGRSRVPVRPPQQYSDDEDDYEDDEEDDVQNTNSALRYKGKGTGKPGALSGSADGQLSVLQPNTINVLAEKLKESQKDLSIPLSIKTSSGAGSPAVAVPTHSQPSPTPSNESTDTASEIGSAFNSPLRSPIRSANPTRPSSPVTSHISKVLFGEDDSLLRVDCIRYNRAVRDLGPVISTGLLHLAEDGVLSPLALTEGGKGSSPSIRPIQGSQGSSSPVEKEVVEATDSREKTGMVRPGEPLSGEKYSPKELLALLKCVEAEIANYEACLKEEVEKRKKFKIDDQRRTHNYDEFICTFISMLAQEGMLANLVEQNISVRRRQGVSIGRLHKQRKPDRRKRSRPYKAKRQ
# Procedure, shortened: as §1
# EIF3F = EIF3F (UniProt O00303)
# EIF3F, sequence (O00303 whole entry): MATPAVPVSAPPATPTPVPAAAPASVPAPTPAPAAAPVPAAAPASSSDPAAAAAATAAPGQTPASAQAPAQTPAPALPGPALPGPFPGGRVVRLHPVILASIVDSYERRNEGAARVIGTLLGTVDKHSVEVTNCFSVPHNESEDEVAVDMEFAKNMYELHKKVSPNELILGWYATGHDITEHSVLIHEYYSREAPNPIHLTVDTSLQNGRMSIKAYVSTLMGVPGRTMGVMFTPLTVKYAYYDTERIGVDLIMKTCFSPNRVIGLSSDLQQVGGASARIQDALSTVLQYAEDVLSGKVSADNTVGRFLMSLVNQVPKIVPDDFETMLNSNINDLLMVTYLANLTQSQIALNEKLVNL
# Procedure, shortened: as §1
# EIF3H = EIF3H (UniProt O15372)
# EIF3H, sequence (O15372 whole entry): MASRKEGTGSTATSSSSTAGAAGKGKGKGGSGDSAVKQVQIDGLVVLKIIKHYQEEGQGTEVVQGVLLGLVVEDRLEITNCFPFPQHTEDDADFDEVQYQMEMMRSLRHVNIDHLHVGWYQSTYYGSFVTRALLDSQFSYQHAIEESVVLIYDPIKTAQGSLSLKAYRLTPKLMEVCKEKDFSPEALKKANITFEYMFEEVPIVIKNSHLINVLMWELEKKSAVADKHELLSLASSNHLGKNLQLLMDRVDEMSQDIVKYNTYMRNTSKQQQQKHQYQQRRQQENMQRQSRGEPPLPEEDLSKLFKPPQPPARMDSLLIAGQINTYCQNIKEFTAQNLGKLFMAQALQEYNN
# Procedure, shortened: as §1
# FAM105A = target: T3, FAM105A (UniProt Q9NUU6)
# T3 sequence (whole entry): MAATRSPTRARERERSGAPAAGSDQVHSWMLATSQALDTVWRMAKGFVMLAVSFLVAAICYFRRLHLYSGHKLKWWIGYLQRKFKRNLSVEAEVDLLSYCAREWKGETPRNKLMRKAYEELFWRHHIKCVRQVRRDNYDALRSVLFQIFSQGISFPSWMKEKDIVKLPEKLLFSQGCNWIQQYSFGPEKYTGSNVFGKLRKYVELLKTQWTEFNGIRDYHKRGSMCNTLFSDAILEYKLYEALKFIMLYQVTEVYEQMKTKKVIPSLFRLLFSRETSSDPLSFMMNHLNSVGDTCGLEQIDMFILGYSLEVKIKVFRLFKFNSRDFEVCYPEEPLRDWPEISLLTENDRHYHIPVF
# Procedure, shortened: as §1
# OTUB1 = OTUB1 (UniProt Q96FW1)
# OTUB1, sequence (Q96FW1 whole entry): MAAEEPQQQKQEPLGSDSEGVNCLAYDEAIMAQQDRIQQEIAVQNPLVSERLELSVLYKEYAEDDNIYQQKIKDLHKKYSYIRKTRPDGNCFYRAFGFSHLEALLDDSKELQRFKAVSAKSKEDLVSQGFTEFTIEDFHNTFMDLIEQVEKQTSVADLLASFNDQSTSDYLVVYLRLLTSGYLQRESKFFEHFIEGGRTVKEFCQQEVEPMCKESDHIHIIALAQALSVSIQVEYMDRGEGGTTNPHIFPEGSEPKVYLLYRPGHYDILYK
# Procedure, shortened: as §1
# OTUD4 = target: T4, OTUD4 (UniProt Q01804)
# T4 sequence (whole entry): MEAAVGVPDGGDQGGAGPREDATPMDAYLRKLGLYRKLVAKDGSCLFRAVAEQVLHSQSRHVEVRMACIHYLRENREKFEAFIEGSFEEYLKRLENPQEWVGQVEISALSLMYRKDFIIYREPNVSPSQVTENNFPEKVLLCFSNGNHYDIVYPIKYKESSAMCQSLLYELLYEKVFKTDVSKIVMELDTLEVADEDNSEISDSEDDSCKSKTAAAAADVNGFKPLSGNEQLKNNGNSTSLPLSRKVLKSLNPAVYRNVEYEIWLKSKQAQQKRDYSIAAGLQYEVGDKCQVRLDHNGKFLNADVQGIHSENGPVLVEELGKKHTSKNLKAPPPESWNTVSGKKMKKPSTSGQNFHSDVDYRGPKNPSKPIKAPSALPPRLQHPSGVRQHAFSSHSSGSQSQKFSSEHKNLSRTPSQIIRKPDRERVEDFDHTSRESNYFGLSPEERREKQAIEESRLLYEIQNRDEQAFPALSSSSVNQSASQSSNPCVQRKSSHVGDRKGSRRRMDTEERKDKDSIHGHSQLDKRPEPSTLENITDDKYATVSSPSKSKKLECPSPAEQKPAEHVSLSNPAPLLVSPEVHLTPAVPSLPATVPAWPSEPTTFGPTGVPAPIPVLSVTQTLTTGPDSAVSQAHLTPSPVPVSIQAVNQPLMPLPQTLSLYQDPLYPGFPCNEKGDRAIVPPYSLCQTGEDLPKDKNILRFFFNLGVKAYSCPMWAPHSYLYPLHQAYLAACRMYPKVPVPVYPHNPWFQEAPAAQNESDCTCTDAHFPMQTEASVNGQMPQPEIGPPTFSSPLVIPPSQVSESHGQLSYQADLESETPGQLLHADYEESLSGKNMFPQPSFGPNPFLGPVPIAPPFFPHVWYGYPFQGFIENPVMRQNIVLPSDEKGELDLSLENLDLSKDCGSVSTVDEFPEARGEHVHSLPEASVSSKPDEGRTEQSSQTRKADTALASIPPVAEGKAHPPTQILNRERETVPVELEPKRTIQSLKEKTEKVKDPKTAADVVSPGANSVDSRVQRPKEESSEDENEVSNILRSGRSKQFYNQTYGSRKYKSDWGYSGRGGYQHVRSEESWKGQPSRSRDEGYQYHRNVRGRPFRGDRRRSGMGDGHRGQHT
# Procedure, shortened: as §1
# OTUD5 = target: T5, OTUD5 (UniProt Q96G74)
# T5 sequence (whole entry): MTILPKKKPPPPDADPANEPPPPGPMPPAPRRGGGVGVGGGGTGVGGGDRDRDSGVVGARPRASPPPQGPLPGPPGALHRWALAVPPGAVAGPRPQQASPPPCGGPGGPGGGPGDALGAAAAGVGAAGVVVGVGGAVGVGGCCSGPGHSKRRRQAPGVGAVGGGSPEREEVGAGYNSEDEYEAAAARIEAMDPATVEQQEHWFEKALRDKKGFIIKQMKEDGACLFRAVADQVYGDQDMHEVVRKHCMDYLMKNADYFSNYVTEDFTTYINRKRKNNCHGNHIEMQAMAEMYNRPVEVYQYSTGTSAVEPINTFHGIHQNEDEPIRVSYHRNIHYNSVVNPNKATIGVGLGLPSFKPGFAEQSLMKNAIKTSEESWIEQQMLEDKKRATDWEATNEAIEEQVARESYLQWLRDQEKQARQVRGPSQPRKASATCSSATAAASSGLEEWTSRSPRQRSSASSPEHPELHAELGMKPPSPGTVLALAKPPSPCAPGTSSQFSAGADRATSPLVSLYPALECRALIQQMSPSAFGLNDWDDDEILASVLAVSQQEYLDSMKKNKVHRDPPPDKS
# Procedure, shortened: as §1
smiles,measurement,setting,value
CNC(=O)Cn1cc(NC(=O)CCl)cn1,log2 ratio of Biotin-Ahx-Ub-VS probe labelling,ALG13,-0.433
same,log2 ratio of Biotin-Ahx-Ub-VS probe labelling,ATXN3,-0.517
same,log2 ratio of Biotin-Ahx-Ub-VS probe labelling,BAP1,-1.67 (active)
same,log2 ratio of Biotin-Ahx-Ub-VS probe labelling,EIF3F,-0.308
same,log2 ratio of Biotin-Ahx-Ub-VS probe labelling,EIF3H,0.0304
same,log2 ratio of Biotin-Ahx-Ub-VS probe labelling,FAM105A,-0.125
same,log2 ratio of Biotin-Ahx-Ub-VS probe labelling,OTUB1,-0.0242
same,log2 ratio of Biotin-Ahx-Ub-VS probe labelling,OTUD4,-0.305
same,log2 ratio of Biotin-Ahx-Ub-VS probe labelling,OTUD5,-0.468
